# From the supplement of paper PMC7057948, “A genome-wide approach for identification and characterisation of metabolite-inducible systems” (Nature Communications, 2020)
# Legend:
# Details in all cases: inducer concentration 5 mM; 6 h; Cupriavidus necator H16; minimal medium + 0.4% gluconate
# [1] = test system: AcoR/P_H16_RS19445 acetoin biosensor (pEH052); test: relative induction of RFP reporter vs primary effector; higher = stronger activation
# Method: (§1)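 Orthogonality screen of 21 primary inducers against 21 transcription factor/inducible promoter–mRFP biosensors in C. necator H16 in minimal medium, robotic 96-well format, 5 mM inducer, 30 °C. OD-normalised RFP fluorescence was read 6 h later and expressed as relative induction (%) = 100 × (FL compound − FL uninduced)/(FL primary inducer − FL uninduced); mean of n=4. Cognate pairs (100% by definition) omitted.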
# [2] = test system: BadR/P_H16_RS27200 cyclohexanecarboxylate biosensor (pEH159); test: as above
# Method: as §1
# [3] = test system: BenM/P_H16_RS09790 benzoate biosensor (pEH148); test: as above
# Method: as §1
# [4] = test system: FdsR/P_H16_RS03165 formate biosensor (pEH134); test: as above
# Method: as §1
# [5] = test system: GabR/P_H16_RS23655 GABA biosensor (pEH256); test: as above
# Method: as §1
# [6] = test system: HpdA/P_H16_RS24175 L-tyrosine biosensor (pEH158); test: as above
# Method: as §1
# [7] = test system: NahR/P_H16_RS08125 salicylate biosensor (pEH042); test: as above
# Method: as §1
# [8] = test system: OapR/P_H16_RS01330 beta-alanine biosensor (pEH147); test: as above
# Method: as §1
# [9] = test system: PcaQ/P_H16_RS30145 3,4-dihydroxybenzoate biosensor (pEH161); test: as above
# Method: as §1
# [10] = test system: PhgR/P_H16_RS05530 phenylglyoxylate biosensor (pEH155); test: as above
# Method: as §1
# [11] = test system: SauR/P_H16_RS13695 sulfonatoacetate biosensor (pEH157); test: as above
# Method: as §1
# [12] = test system: TtdR/P_H16_RS10665 tartrate biosensor (pEH083); test: as above
# Method: as §1
# [13] = test system: XdhR/P_H16_RS05055 xanthine biosensor (pEH154); test: as above
# Method: as §1
# [14] = test system: heterologous L-rhamnose-inducible system; test: as above
# Method: as §1
# [15] = test system: heterologous acrylate-inducible system; test: as above
# Method: as §1
# [16] = test system: heterologous cumate-inducible system; test: as above
# Method: as §1
# [17] = test system: heterologous itaconate-inducible system; test: as above
# Method: as §1
# [18] = test system: AcoR/P_H16_RS19445 acetoin biosensor (pEH052); test: relative induction of RFP reporter vs primary effector (background-corrected); higher = stronger activation of the biosensor
# Method: (§2)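 C. necator H16 strains, each carrying one of 21 transcription factor/inducible promoter–mRFP biosensor plasmids, were grown in minimal medium in 96-well plates (robotic platform). Each was exposed to 46 structurally or metabolically related compounds at 5 mM at 30 °C. OD-normalised RFP fluorescence was read 6 h later and expressed as relative induction (%) = 100 × (FL compound − FL uninduced)/(FL primary inducer − FL uninduced); mean of n=4.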
# [19] = test system: AraC/P_araBAD L-arabinose biosensor (pEH176); test: as above
# Method: as §2
# [20] = test system: BenM/P_H16_RS09790 benzoate biosensor (pEH148); test: as above
# Method: as §2
# [21] = test system: FdsR/P_H16_RS03165 formate biosensor (pEH134); test: as above
# Method: as §2
# [22] = test system: GabR/P_H16_RS23655 GABA biosensor (pEH256); test: as above
# Method: as §2
# [23] = test system: HpdR/P_H16_RS18295 3-hydroxypropanoate biosensor (pEH010); test: as above
# Method: as §2
# [24] = test system: KynR/P_H16_RS14030 L-kynurenine biosensor (pEH136); test: as above
# Method: as §2
# [25] = test system: NahR/P_H16_RS08125 salicylate biosensor (pEH042); test: as above
# Method: as §2
# [26] = test system: OapR/P_H16_RS01330 beta-alanine biosensor (pEH147); test: as above
# Method: as §2
# [27] = test system: PcaQ/P_H16_RS30145 3,4-dihydroxybenzoate biosensor (pEH161); test: as above
# Method: as §2
# [28] = test system: PhgR/P_H16_RS05530 phenylglyoxylate biosensor (pEH155); test: as above
# Method: as §2
# [29] = test system: PhhR/P_H16_RS18365 L-phenylalanine biosensor (pEH137); test: as above
# Method: as §2
# [30] = test system: SauR/P_H16_RS13695 sulfonatoacetate biosensor (pEH157); test: as above
# Method: as §2
# [31] = test system: TtdR/P_H16_RS10665 tartrate biosensor (pEH083); test: as above
# Method: as §2
# [32] = test system: XdhR/P_H16_RS05055 xanthine biosensor (pEH154); test: as above
# Method: as §2
# [33] = test system: heterologous inducible system pEH002 (rhamnose/acrylate/cumate/itaconate set); test: as above
# Method: as §2
# [34] = test system: heterologous inducible system pEH020 (rhamnose/acrylate/cumate/itaconate set); test: as above
# Method: as §2
# [35] = test system: heterologous inducible system pEH040 (rhamnose/acrylate/cumate/itaconate set); test: as above
# Method: as §2
# [36] = test system: heterologous inducible system pEH086 (rhamnose/acrylate/cumate/itaconate set); test: as above
# Method: as §2
# [37] = test system: AraC/P_araBAD L-arabinose biosensor (pEH176); test: relative induction of RFP reporter vs primary effector; higher = stronger activation
# Method: as §1
# 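Throughout, for relative induction of RFP reporter vs primary effector (background-corrected): RFP excited at 585 nm with emission read at 620 nm, culture medium blanks subtracted from fluorescence and absorbance prior to normalisation.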
compound,measurement,setting,value
OC1OC[C@H](O)[C@H](O)[C@H]1O (mixture of isomers) [L-arabinose],relative induction of RFP reporter,[1],-0.298%
same,relative induction of RFP reporter,[2],-0.67%
same,relative induction of RFP reporter,[3],-0.0174%
same,relative induction of RFP reporter,[4],-1.73%
same,relative induction of RFP reporter,[5],-0.944%
same,relative induction of RFP reporter,[6],0.0304%
same,relative induction of RFP reporter,[7],-0.0109%
same,relative induction of RFP reporter,[8],-0.0273%
same,relative induction of RFP reporter,[9],-0.0772%
same,relative induction of RFP reporter,[10],-0.169%
same,relative induction of RFP reporter,[11],-0.00743%
same,relative induction of RFP reporter,[12],-0.392%
same,relative induction of RFP reporter,[13],-0.221%
same,relative induction of RFP reporter,[14],0.00935%
same,relative induction of RFP reporter,[15],-0.681%
same,relative induction of RFP reporter,[16],-0.337%
same,relative induction of RFP reporter,[17],0.00235%
Oc1ccccc1O [catechol],relative induction of RFP reporter,[18],1.82%
same,relative induction of RFP reporter,[19],-0.00935%
same,relative induction of RFP reporter,[20],9.72%
same,relative induction of RFP reporter,[21],-2.57%
same,relative induction of RFP reporter,[22],3.82%
same,relative induction of RFP reporter,[23],0.415%
same,relative induction of RFP reporter,[24],0.704%
same,relative induction of RFP reporter,[25],0.0978%
same,relative induction of RFP reporter,[26],-1.89%
same,relative induction of RFP reporter,[27],0.794%
same,relative induction of RFP reporter,[28],0.769%
same,relative induction of RFP reporter,[29],-0.0234%
same,relative induction of RFP reporter,[30],0.114%
same,relative induction of RFP reporter,[31],2.09%
same,relative induction of RFP reporter,[32],0.259%
same,relative induction of RFP reporter,[33],0.0302%
same,relative induction of RFP reporter,[34],-0.684%
same,relative induction of RFP reporter,[35],4.75%
same,relative induction of RFP reporter,[36],-0.178%
O=CO [formate],relative induction of RFP reporter,[1],-0.63%
same,relative induction of RFP reporter,[37],-0.0317%
same,relative induction of RFP reporter,[2],-0.738%
same,relative induction of RFP reporter,[3],0.0137%
same,relative induction of RFP reporter,[5],-0.53%
same,relative induction of RFP reporter,[6],-0.107%
same,relative induction of RFP reporter,[7],0.0105%
same,relative induction of RFP reporter,[8],0.208%
same,relative induction of RFP reporter,[9],-0.0432%
same,relative induction of RFP reporter,[10],-0.511%
same,relative induction of RFP reporter,[11],0.0555%
same,relative induction of RFP reporter,[12],0.287%
same,relative induction of RFP reporter,[13],-0.347%
same,relative induction of RFP reporter,[14],0.0165%
same,relative induction of RFP reporter,[15],-0.251%
same,relative induction of RFP reporter,[16],-0.422%
same,relative induction of RFP reporter,[17],0.516%
"NC(C(=O)O)c1ccccc1 (racemic) [D,L-2-phenylglycine]",relative induction of RFP reporter,[18],2.41%
same,relative induction of RFP reporter,[19],-0.0373%
same,relative induction of RFP reporter,[20],0.0272%
same,relative induction of RFP reporter,[21],5.96%
same,relative induction of RFP reporter,[22],-1.88%
same,relative induction of RFP reporter,[23],0.893%
same,relative induction of RFP reporter,[24],-0.416%
same,relative induction of RFP reporter,[25],0.0395%
same,relative induction of RFP reporter,[26],0.858%
same,relative induction of RFP reporter,[27],0.145%
same,relative induction of RFP reporter,[28],1.69%
same,relative induction of RFP reporter,[29],-0.209%
same,relative induction of RFP reporter,[30],-0.00851%
same,relative induction of RFP reporter,[31],0.176%
same,relative induction of RFP reporter,[32],0.377%
same,relative induction of RFP reporter,[33],0.012%
same,relative induction of RFP reporter,[34],3.29%
same,relative induction of RFP reporter,[35],0.705%
same,relative induction of RFP reporter,[36],0.876%
